This is one part of a sample in which hits are shown more often than they occur.
Pf Dd2 inh: inhibitors of Plasmodium falciparum Dd2 growth; 120,000 compounds, 4.3% hits; AID 1347417; Potency, µM (top dose mostly 28.9 µM), actives largely listed as inhibitors; P. falciparum Dd2 growth, SYBR Green, 72 h; active means well fitted inhibition curve with a large enough effect; further: nearly all actives have a fitted effect of over 65% in size
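Readout: SYBR Green fluorescence, 485 nm excitation, 535 nm emission, after ~16 h lysis at 37C. Before that, Dd2-infected red cells (2.5% hematocrit) grew 72 h with compound, 29 uM top final concentration.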
Each line names hits and unclear results; the compound was inactive in the other large screens.

O=C1Nc2ccccc2CC12CCCN(Cc1ccc(C(F)(F)F)cc1)C2 (stereo not given)	none
O=C(O)c1ccc(-c2cccnc2)cc1	none
CCOc1ccccc1C1C(C(=O)Nc2ccccc2)=C(C)Nc2nc(-c3ccccc3)nn21 (stereo not given)	none
Cc1cc(C)n(CCC(=O)NCCC2CCN(C(=O)Nc3ccccc3)CC2)n1	none
Cc1ccc(S(=O)(=O)c2nnn3c2nc(NC(C)c2ccccc2)c2sccc23)cc1 (stereo not given)	Pf Dd2 inh 10µM
COc1ccc(Cl)cc1C(=O)NCc1nnc2cc(-c3nc(C)no3)ccn12	none
CCOc1cc(-c2noc(-c3ncn4c3COC(c3ccc(OC)cc3)C4)n2)ccc1OC (stereo not given)	Pf Dd2 inh 2.5µM
CCOc1ccc(-c2nonc2NC(=O)c2ccco2)cc1	none
COc1ccc2[nH]cc(CCNC(=O)c3cnn(-c4ccccc4Cl)c3C3CCN(C(=O)OC(C)(C)C)CC3)c2c1	Pf Dd2 inh 5.6µM
Cc1ccc(C(=O)NC2CCc3nnc(C4CC4)n3CC2)c(=O)[nH]1 (stereo not given)	none
CCOC(=O)C1CCN(C(=O)C2CCN(C3=NS(=O)(=O)C(c4ccc(C)cc4)=C3CC)CC2)CC1	Pf Dd2 inh 11µM
O=C(O)CCC(=O)NC[C@H]1Cn2c(-c3cccc(Cl)c3)cnc2CO1	none
Cc1ccc(-c2nc(-c3nnn4c3COC(c3ccccc3Cl)C4)no2)cc1 (stereo not given)	none
CCNC(=O)c1cccnc1OC1CCN(C(=O)c2ccc(C)c(F)c2)C1 (stereo not given)	none
CCCN1CCCn2nc(CNC(=O)c3ccc(OC)nc3OC)cc2C1	none
COc1ccc(NC(=O)NCC2CCN(Cc3ccccc3F)CC2)c(OC)c1	none
O=C(c1cccnn1)N1C[C@@H](COCC2CC2)[C@H](c2ccncc2)C1	none
Cc1nc2c(c(C)nn2-c2ccccc2)c(C)c1CCC(=O)NCc1ccccc1	none
FC(F)(F)c1ccc(CN2CCC3(CC2)CC(c2cccnc2)=NO3)cc1	none
Cc1sc2c(c1C)c(=O)n(Cc1ccccc1)c(=O)n2CC(=O)N(C)c1ccccc1	none
Cc1ccc(NC(=O)c2c(NC(=O)c3ccccc3)sc3c2CCC3)cc1	none
CCN(CC)S(=O)(=O)c1ccc(NC(=O)c2c(C)oc3ncnc(N4CCCCC4)c23)cc1	none
CCc1ccccc1NC(=O)c1c(NC(=O)c2ccccc2)sc2c1CCCC2	none
Cc1cc(Nc2cccc(Cl)c2)nc2ccc(NC(=O)c3ccc(F)cc3Cl)cc12	none
Cc1cccc(-n2c(SCC(=O)Nc3ccccc3Cl)nc3n[nH]c(C)c3c2=N)c1	none
COCc1cc(C[C@@H]2C[C@H](NC3CCOCC3)C2(C)C)no1	none
Fc1cccc(-n2cc(CN3CCCC4(CCOC4)C3)cn2)c1 (stereo not given)	none
Cc1c(C(C)NC(=O)C(=O)c2ccco2)cnn1-c1cccc2ccccc12 (stereo not given)	none
C[C@@]1(O)CCN(Cc2cn[nH]c2-c2ccccc2)C[C@H]1N1CCCC1	none
COc1ccccc1CN1CC[C@H]2COC(=O)N2c2cc(C)ccc2C1	none
Cn1nccc1CN1CCC2(CC1)CN[S+](=O)([O-])c1ccccc1N2	none
CC(C)c1nc2c(c(-c3ccc(O)cc3)n1)CCN(Cc1cccc3ccccc13)CC2	Pf Dd2 inh 3.16µM
Cc1nc2c(c(-c3ccc(O)cc3)n1)CN(Cc1ccc(F)cc1)CCC2	none
CC[C@H]1CN(C(=O)C(C)(C)C)CC[C@H]1CC(=O)Nc1ccccc1	none
Cc1cc(C)c(S(=O)(=O)c2nnn3c2nc(NC2CCCC2)c2ccccc23)c(C)c1	Pf Dd2 inh 11µM
Cc1nc2c(c(NC3CC3)n1)CCN(C(=O)CCc1ccncc1)CC2	none
CC(C)NC(=O)N1CCC2(CC1)C(=O)NCN2C(=O)Cc1ccc(O)cc1	none
COc1ccc(OC)c(NC(=O)C2CCCCC(=O)N2)c1 (stereo not given)	none
COc1cccc(CNC(=O)[C@@H]2C[C@@H](O)CN2C2CCN(C(=O)c3cccc(F)c3)CC2)c1	none
COC1CN(c2cccc(F)c2)C12CCN(C(=O)C1CCC1)CC2 (stereo not given)	none
Cn1cc(CC(=O)N2CCCc3ncc(C(=O)Nc4cccc(C(F)(F)F)c4)cc32)c2ccccc21	none
CC(=O)N(C1CC1)C1CCOC2(CCN(C(=O)Nc3ccccc3F)CC2)C1 (stereo not given)	none
CC(C)c1noc(-c2ccn3c(CNC(=O)Cc4ccccc4Cl)nnc3c2)n1	Pf Dd2 inh 5.01µM
CCCCS(=O)(=O)N1CCn2nc(C(O)c3nccn3C)cc2C1 (stereo not given)	none
C=CCNC(=O)CN1CC2CC(C1)[C@H]1CCCC(=O)N1C2 (stereo not given in full)	none
CCOCc1nc(C2CCCN(C(=O)c3ccccn3)C2)no1 (stereo not given)	none
O=C1CCC2(CCN1)CCN(S(=O)(=O)c1ccccc1F)CC2	none
COc1ccc(-c2nnc(SCc3cccc(Cl)c3)o2)cc1	none
O=C(NC1CC1)[C@@H]1C[C@H](Oc2ccccc2)CN1C(=O)C1CCC1	none
O=C1NCc2ccccc2CC12CCCCN2Cc1ccnc2ccccc12 (stereo not given)	Pf Dd2 inh 8.91µM
CNC(=O)CCn1ncc2cc(OCc3ccccc3-c3cnc(OC)nc3)ccc21	none
Cn1nnnc1SCCNCc1ccc(OCc2ccccc2)cc1	none
COc1ccc(-c2nnc(C[C@@H]3C[C@@H](C(C)C)[C@H](CN(C)CCc4ccccn4)C=C3C)o2)cc1	Pf Dd2 inh 11.2µM
COCC(=O)N[C@@H]1CN(S(C)(=O)=O)C[C@H]1CN(C)C	none
CC(=O)N1CCCC(C(=O)NCc2nc(Cc3cccs3)no2)C1 (stereo not given)	none
COc1ccc(-c2nc(C(C)C)nc3c2CCN(C(=O)c2cccc(Cl)c2)CC3)cc1	Pf Dd2 inh 5.6µM
Clc1ccc(-c2cnc3n[nH]c(-c4ccccc4)c3n2)cc1	none
CC1CCN(C(=O)c2c(NC(=O)c3ccccc3F)sc3c2CCC(C(C)(C)C)C3)CC1 (stereo not given)	Pf Dd2 inh 8.9µM
Cc1ccccc1Cn1cnc2c(oc3ccccc32)c1=O	Pf Dd2 inh 8.9µM
O=C(c1ccncc1)N1CCCN(CCc2ccccc2)c2ccccc21	none
Cc1ccccc1Nc1c(-c2c(F)cccc2Cl)nc2ccc(Br)cn12	Pf Dd2 inh 10µM
Cc1noc(C)c1S(=O)(=O)N1CCCCCCNC(=O)CC1	none
CC(=O)NC[C@@H]1C=C(C)[C@H](Cc2nnc(-c3cncn3C)o2)C[C@H]1C(C)C	none
O=C(CN1CCn2nc(CO)cc2C1)N1CCOc2ccccc21	none
CCOc1ccc(C2c3c(oc4ccc(C)cc4c3=O)C(=O)N2CCCN(C)C)cc1OC (stereo not given)	none
CC(C)c1nc2c(c(-c3ccc(O)cc3)n1)CN(C(=O)C1CCCC1)CC2	none
COc1ccc(-c2cc(N3CCCC(NC(=O)c4ccc(F)cc4Cl)C3)n[nH]2)cc1 (stereo not given)	none
CC(=O)c1ccc(NC(=O)N[C@@H]2C=C(C(=O)NCCC(N)=O)C[C@@H](O)[C@@H]2O)cc1	none
